# Assay results reported in PubChem BioAssay.
# The source made the active and inactive calls. Unless noted, no rule for the calls is given here.
# How the values were obtained:
# [1] = compounds binding Alexa647 anti-His antibody – biochemical, small-molecule microarray, 635 nm fluorescence, artefact control for SMM control protein annotation, primary screen (AID 1128); conditions: higher = more signal;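 also: score merges feature fluorescence with signal-to-noise for each printed compound spot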
# [2] = tested on: Human papillomavirus type 1a E7 protein (residues 1-88); assay: HPV1a E7 small-molecule binders, primary screen, biochemical, small-molecule microarray, residues 1-88, 635 nm (AID 1129); conditions: small-molecule microarray binding, fluorescence 635 nm; higher = more signal
# [3] = molecular target: Focal adhesion kinase 1 (Homo sapiens) (UniProt Q05397); assay: PTK2 protein binding on printed compound slides – biochemical, small-molecule microarray, 635/667 nm fluorescence, BSA, DTT, primary screen (AID 1130); conditions: 635 nm fluorescence, higher = more signal;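 also: composite of spot emission at 667 nm and signal to noise over triplicate slides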
# [4] = tested on: Fibrinogen (Alexa647-labelled); assay: Alexa647-fibrinogen binding to printed small molecules – biochemical, small-molecule microarray, 635/667 nm fluorescence, artefact control for SMM control-protein annotation, profiling panel (AID 1131); conditions: fibrinogen-A647 binding fluorescence, higher = more signal;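 also: z-score merges 667 nm fluorescence with per-spot signal-to-noise over triplicate slides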
# [5] = molecular target: Follistatin (Homo sapiens) (UniProt P19883); assay: FST protein binding to printed compounds – biochemical, small-molecule microarray, 635/667 nm fluorescence, primary screen (AID 1132); conditions: 635 nm fluorescence, higher = more signal
# [6] = molecular target: Fibroblast growth factor 2 (Homo sapiens) (UniProt P09038); assay: basic fibroblast growth factor binding to printed compounds – biochemical, small-molecule microarray, 635/667 nm fluorescence, primary screen (AID 1133); conditions: FGF2, fluorescence 635/667, higher = more signal
# [7] = JC-1 mitochondrial potential readout, lung cancer cells – cell-based, A549, JC-1 fluorescence, basal, 24 h, 100 nL, profiling panel (AID 1138); conditions: higher = more signal;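 also: A549 lung adenocarcinoma cells under basal conditions with no added stimulus; test concentration not given here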
# [8] = tested on: Lefty1; assay: Lefty1 protein binding to printed compounds – biochemical, small-molecule microarray, 635/667 nm fluorescence, primary screen (AID 1139); conditions: fluorescence 635/667, higher = more signal
# [9] = tested on: wheat germ agglutinin (Triticum aestivum), Alexa647-labelled; assay: Alexa647-WGA lectin binding to printed small molecules – biochemical, small-molecule microarray, 635/667 nm fluorescence, artefact control for SMM control-protein annotation, profiling panel (AID 1140); conditions: WGA-A647 binding, 635 nm fluorescence, higher = more signal;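 also: score merges 667 nm feature emission with signal to noise over triplicate slides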
# [10] = molecular target: Luciferin 4-monooxygenase (Photinus pyralis) (UniProt P08659); assay: inhibition of purified Photinus pyralis luciferase – biochemical, luminescence, purified enzyme, 2006 set, primary screen (AID 1141); conditions: purified firefly luciferase, SteadyGlo luminescence, 30 min; higher = more signal, called active from +8 up or from −8 down;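 also: cell-free assay with purified firefly luciferase at 100 ng per well in PBS; test concentration not given here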
# [11] = tested on: Wnt5a (protein binding on small-molecule microarray); assay: small molecules binding Wnt5a protein – biophysical, small-molecule microarray, 635/667 nm fluorescence, primary screen (AID 1142); conditions: 635 nm fluorescence, higher = more signal;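 also: fluorescence read at 667 nm with signal to noise per printed feature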
# [12] = ATP-based viability of Huh7 replicon cells – cell-based, CellTiter-Glo luminescence, basal, 48 h, cytotoxicity control for HCV replication inhibitor project, primary screen (AID 1143); conditions: higher = more signal, called active from +8 up or from −8 down;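 also: Huh7 hepatoma cells carrying a hepatitis C replication reporter with no stimulus; test concentration not given here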
# [13] = Pseudomonas biofilm growth suppression – PAO1 strain, BacTiter-Glo luminescence, LB-PBS, primary screen (AID 1144); conditions: P. aeruginosa PAO1 biofilm, 12 h, higher = more signal
# [14] = basal CRE-LacZ reporter activity in PC12 – cell-based, unstimulated, primary screen (AID 1145); conditions: no forskolin, luminescence, 4.5 h, higher = more signal, called active from +8 up or from −8 down
# [15] = forskolin-driven CRE-LacZ activity in PC12 – cell-based, CRE-LacZ reporter, forskolin-stimulated, primary screen (AID 1146); conditions: luminescence, 4.5 h, higher = more signal, called active from +8 up or from −8 down;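 also: PC12 cells with 6xCRE LacZ reporter stimulated by forskolin 10 µM; beta-galactosidase reporter signal reflecting CREB driven transcription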
# [16] = molecular target: Streptavidin (Streptomyces avidinii) (UniProt P22629); assay: compounds binding control protein streptavidin – biophysical, small-molecule microarray, 635/667 nm fluorescence, artefact control for SMM compound annotation, primary screen (AID 1147); conditions: higher = more signal;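 also: signal reflects streptavidin binding to arrayed compounds as a control protein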
# [17] = probe aInhba binding on compound microarray – biochemical, small-molecule microarray, 635/667 nm fluorescence, primary screen (AID 1148); conditions: higher = more signal;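 also: score merges 667nm spot fluorescence with signal-to-noise for antibody binding to printed compounds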
# [18] = molecular target: Torsin-1A (Homo sapiens) (UniProt O14656); assay: TOR1A wild-type binding on microarray – cell lysate, small-molecule microarray, lysate, 635/667 nm, primary screen (AID 1149); conditions: COS7 hTOR1A-WT lysate, 635 nm fluorescence, higher = more signal
# [19] = molecular target: Torsin-1A (Homo sapiens) (UniProt O14656); assay: torsin A mutant lysate binding on microarrays – cell lysate, small-molecule microarray, COS7 lysate, 635/667 nm fluorescence, primary screen (AID 1150); conditions: COS7 hTOR1A mutant lysate, 635 nm fluorescence, higher = more signal;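 also: score pools 667 nm emission and signal to noise measuring lysate protein binding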
# [20] = tested on: Sonic hedgehog protein (Shh); assay: Sonic hedgehog microarray binding compounds – biochemical, small-molecule microarray, 635/667 nm fluorescence, primary screen (AID 1151); conditions: 635 nm fluorescence, higher = more signal;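 also: Shh protein binding to compounds spotted on small-molecule microarray slides; score combines spot fluorescence intensity with signal-to-noise across triplicate slides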
# Chain of Follistatin (Homo sapiens) (P19883 whole entry, looked up): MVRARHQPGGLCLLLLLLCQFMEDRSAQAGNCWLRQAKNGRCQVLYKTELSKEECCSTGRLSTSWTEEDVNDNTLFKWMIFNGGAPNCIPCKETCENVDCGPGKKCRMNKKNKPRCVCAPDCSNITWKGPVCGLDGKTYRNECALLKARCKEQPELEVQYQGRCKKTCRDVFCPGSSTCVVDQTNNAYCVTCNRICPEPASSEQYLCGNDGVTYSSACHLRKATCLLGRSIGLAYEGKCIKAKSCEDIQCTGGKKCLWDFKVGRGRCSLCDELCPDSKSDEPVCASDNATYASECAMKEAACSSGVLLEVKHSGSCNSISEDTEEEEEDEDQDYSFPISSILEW
# Chain of Focal adhesion kinase 1 (Homo sapiens) (Q05397 whole entry, looked up): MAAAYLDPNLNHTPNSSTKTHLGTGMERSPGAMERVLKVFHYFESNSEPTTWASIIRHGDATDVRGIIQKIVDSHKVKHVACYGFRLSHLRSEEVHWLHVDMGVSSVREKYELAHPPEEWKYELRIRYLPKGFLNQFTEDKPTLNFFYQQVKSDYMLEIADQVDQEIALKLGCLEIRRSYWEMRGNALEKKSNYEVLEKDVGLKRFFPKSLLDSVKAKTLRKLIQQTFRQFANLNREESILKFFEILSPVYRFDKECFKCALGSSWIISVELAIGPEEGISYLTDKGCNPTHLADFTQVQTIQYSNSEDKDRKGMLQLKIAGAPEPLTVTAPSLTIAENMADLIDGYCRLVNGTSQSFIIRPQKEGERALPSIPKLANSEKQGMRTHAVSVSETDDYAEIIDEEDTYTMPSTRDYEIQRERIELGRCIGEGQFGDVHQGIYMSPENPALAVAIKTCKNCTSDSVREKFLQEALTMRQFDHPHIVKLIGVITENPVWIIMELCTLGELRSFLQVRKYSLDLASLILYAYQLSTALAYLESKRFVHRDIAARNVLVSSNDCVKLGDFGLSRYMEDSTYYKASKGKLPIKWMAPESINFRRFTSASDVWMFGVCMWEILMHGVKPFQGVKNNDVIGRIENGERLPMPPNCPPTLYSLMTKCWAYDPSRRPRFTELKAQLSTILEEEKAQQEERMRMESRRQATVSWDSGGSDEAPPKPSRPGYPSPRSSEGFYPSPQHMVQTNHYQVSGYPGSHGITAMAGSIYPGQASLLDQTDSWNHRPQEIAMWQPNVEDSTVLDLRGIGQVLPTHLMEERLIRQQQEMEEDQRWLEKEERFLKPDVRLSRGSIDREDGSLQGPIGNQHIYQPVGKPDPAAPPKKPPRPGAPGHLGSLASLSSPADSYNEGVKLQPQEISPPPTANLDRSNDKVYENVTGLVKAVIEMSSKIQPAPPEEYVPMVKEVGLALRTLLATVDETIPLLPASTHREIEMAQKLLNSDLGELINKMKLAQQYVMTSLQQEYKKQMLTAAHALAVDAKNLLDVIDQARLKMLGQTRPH
# Chain of Luciferin 4-monooxygenase (Photinus pyralis) (P08659 whole entry, looked up): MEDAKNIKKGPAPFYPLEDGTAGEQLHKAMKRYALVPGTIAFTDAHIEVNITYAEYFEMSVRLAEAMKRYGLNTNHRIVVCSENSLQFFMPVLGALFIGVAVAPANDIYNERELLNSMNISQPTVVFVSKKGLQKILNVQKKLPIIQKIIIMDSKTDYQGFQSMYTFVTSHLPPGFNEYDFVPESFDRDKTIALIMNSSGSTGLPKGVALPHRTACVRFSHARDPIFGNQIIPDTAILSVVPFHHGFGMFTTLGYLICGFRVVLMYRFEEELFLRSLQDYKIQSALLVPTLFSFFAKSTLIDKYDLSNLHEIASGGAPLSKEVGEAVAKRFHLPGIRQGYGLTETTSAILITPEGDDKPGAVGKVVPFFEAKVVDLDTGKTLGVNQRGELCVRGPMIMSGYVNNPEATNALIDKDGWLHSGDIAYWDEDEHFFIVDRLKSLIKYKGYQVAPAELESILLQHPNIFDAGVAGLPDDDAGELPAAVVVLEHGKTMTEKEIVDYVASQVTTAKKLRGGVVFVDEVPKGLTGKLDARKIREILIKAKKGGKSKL
# Chain of Torsin-1A (Homo sapiens) (O14656 whole entry, looked up): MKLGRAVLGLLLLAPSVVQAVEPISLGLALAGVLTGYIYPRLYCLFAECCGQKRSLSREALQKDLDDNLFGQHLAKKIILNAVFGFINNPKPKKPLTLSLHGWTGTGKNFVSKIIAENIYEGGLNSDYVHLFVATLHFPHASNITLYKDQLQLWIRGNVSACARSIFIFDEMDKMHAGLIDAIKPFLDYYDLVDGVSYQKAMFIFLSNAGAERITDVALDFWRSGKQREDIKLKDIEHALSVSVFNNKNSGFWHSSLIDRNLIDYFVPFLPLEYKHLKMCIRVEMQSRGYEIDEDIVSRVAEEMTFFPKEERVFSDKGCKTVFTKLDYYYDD
# Chain of Streptavidin (Streptomyces avidinii) (P22629 whole entry, looked up): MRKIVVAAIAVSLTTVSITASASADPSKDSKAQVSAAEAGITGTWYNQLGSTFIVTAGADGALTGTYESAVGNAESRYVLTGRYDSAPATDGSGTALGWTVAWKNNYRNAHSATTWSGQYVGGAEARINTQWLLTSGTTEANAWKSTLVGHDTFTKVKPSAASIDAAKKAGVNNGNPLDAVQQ
# Chain of Fibroblast growth factor 2 (Homo sapiens) (P09038 whole entry, looked up): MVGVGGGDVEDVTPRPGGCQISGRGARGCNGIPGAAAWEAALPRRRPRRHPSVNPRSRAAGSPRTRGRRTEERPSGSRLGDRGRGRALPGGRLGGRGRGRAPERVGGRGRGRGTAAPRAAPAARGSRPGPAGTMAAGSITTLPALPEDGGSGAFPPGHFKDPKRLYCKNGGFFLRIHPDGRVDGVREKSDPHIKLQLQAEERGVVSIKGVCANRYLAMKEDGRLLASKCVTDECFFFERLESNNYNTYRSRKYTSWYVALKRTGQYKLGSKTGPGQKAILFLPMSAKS
SMILES,composite z-score [1],composite z-score [2],composite z-score [3],composite z-score [4],composite z-score [5],composite z-score [6],z-score [7],composite z-score [8],composite z-score [9],z-score [10],composite z-score [11],z-score [12],z-score [13],z-score [14],z-score [15],composite z-score [16],composite z-score [17],composite z-score [18],composite z-score [19],composite z-score [20]
O=C(NCc1ccccc1)[C@@H]1c2ccccc2C(=O)N(Cc2cc(F)cc(C(F)(F)F)c2)[C@H]1c1ccc(CO)cc1,2.54,1.19,0.187,0.571,1.27,0.339,1.45,0.61,0.144,-1.13 (inactive),0.0748,-1.26 (inactive),0.339 (inactive),-0.0888 (inactive),-1.61 (inactive),0.0709,0.0227,0.484,0.426,1.15
Cc1cc(C)c(C(O)C2C=CC3C(=O)NC(=O)C3N2Nc2ccccn2)c(C)c1 (stereo not given),0.735,1.03,0.471,0.925,1.11,-0.719,0.513,0.0668,0.994,-1.56 (inactive),-0.265,0.882 (inactive),-0.644 (inactive),-0.14 (inactive),-0.0376 (inactive),0.545,0.0599,-0.145,0.736,-0.095
O=C1C2C=CC(C(O)CCc3ccccc3)N(Nc3ccccc3)C2C(=O)N1c1ccccc1 (stereo not given),1.89,1.23,0.477,0.889,0.471,-0.464,-0.411,0.38,1.44,-0.0874 (inactive),0.742,0.267 (inactive),-0.857 (inactive),0.819 (inactive),-0.0219 (inactive),2.32,0.372,0.143,0.82,-0.365
CC(c1ccccc1)C(O)C1C=CC2C(=O)N(Cc3ccccc3)C(=O)C2N1n1cnnc1 (stereo not given),0.509,0.914,0.146,0.654,0.374,0.408,-1.27,-0.133,0.532,1.52 (inactive),0.0618,-0.0357 (inactive),0.144 (inactive),-0.172 (inactive),0.945 (inactive),0.705,-0.145,0.327,0.358,-0.506
CCCC[C@@H]1C[C@H]1[C@@H](NC(=O)c1ccco1)c1ccccc1,-0.172,-1,-0.107,-1.82,-1.64,-2.17,0.542,-1.06,-0.0439,0.771 (inactive),-0.609,-2.87 (inactive),0.0548 (inactive),0.783 (inactive),-0.787 (inactive),-1.27,-0.258,-3.91,-1.3,-1.88
O=C(N1CCCCC1)[C@]1(CCS(=O)(=O)c2ccccc2)N=C(c2ccc(OCCCO)cc2)O[C@@H]1c1ccccc1,3.05,1.22,1.29,0.949,1.18,0.619,-0.913,0.211,1.31,-0.149 (inactive),0.497,-5.48 (inactive),0.13 (inactive),1.16 (inactive),-0.526 (inactive),0.721,0.461,0.608,0.885,0.624
C#C[C@H](O[Si](C#CCCCCCC)(C(C)C)C(C)C)c1ccccc1,0.272,0.203,-0.308,-0.152,0.481,-0.471,-0.562,0.605,-0.174,1.25 (inactive),-0.348,-0.0715 (inactive),0.0625 (inactive),0.353 (inactive),0.262 (inactive),-0.0246,-0.17,0.236,0.0769,-0.102
COC(=O)[C@@]1(Cc2ccccc2)[C@H]2c3cc(C(=O)N(C)C)n(Cc4ccccc4)c3C[C@H]2CN1C(=O)c1ccccc1,1.21,1.13,0.614,0.839,0.241,-0.605,0.458,-0.0169,1.04,1.66 (inactive),0.347,-0.513 (inactive),0.0307 (inactive),0.776 (inactive),1.08 (inactive),1.68,0.209,-0.314,0.766,-0.867
CN1C(=O)C2C=CC(C(O)C(c3ccccc3)c3ccccc3)N(Nc3ccccc3)C2C1=O (stereo not given),0.889,1.19,0.668,1.03,1.36,0.0635,0.0496,0.643,0.889,-0.0128 (inactive),0.35,-1.91 (inactive),-0.437 (inactive),-0.14 (inactive),0.574 (inactive),1.49,0.0857,0.096,0.585,0.424
CC[C@@H]1C=C(C(=O)O)[C@H](c2ccc(C(C)C)cc2)N1S(=O)(=O)c1ccc(C)cc1,2.08,1.21,1.17,1.03,0.919,0.52,-1.25,0.0565,1.35,0.734 (inactive),0.764,-0.822 (inactive),0.448 (inactive),-0.0137 (inactive),-0.0578 (inactive),0.939,0.432,0.145,1.22,0.34
